Most compounds without a hit are left out; they make up all but 2.5% or so of the library.
MEKK3 PB1 HTS – modulators (inhibitors or enhancers) of MEK5 binding to human MEKK3 PB1 domain | AID 1529 | bead-based flow cytometry, Alexa488-MEK5 binding to MEKK3; actives lie on both sides; 0 = blocked by unlabeled MEK5, 100 = vehicle | Q99759 | hit rate 1.4% among 290,000 | binding response (% of control), % at 10 µM;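 active = binding response more than 3 SD above or below the average of its plate-row segment, actives on both sides; inconclusive = wells at one plate position flagged as instrument error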;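 also: Alexa488 bead fluorescence after subtracting the streptavidin-only scavenger bead signal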
MEKK2mut PB1 HTS – signal of MEK5 binding to mutant human MEKK2 PB1 domain; bead flow cytometry, Alexa488-MEK5 binding to MEKK2 mutant; percent response, % at 10 µM; hit rate 0.35% among 290,000; AID 1530; in the data active = percent response above about 24%, passing the limit was not always enough
UBC13 polyUb – blocks human UBC13 polyubiquitin chain formation | P61088 | TR-FRET | inhibition, % at 20 µM | hit rate 0.47% among 330,000; in the data active = inhibition above about 45%, passing the limit was not always enough; inconclusive = no clear call, values can overlap the other calls
Rce1 inhib – yeast Ras-converting enzyme inhibition; Q03530; yeast membranes, quenched prenylated peptide cleavage fluorescence; calls only; hit rate 0.27% among 290,000; AID 2563;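 active = fall in fluorescence gain of 50% or more versus controls, with final raw signal at or below 3038400; inconclusive = same 50% fall but final raw signal above 3038400; inactive = fall in fluorescence gain under 50%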;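 also: plate controls were neutral control wells for no effect and wells lacking membranes for full effect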
Target sequence (Q03530 whole entry, looked up): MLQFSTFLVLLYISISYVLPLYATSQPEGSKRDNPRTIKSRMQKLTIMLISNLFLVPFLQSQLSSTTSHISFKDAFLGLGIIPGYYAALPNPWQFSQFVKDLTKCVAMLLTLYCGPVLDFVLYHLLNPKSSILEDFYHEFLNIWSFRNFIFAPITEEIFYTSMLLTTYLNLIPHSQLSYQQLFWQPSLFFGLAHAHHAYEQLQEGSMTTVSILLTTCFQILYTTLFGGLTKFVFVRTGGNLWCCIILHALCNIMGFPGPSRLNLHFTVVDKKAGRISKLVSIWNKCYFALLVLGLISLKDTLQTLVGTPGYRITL
MEKK2wt PB1 HTS – raises or lowers MEK5 binding to wildtype human MEKK2 PB1 domain. Q9Y2U5. bead flow cytometry, Alexa488-MEK5 binding to MEKK2 WT; actives lie on both sides. binding response (% of control), % at 10 µM. hit rate 1.1% among 290,000. AID 1531; in the data active = binding response below about 67% or above about 130%; inconclusive = no clear call, values can overlap the other calls; inactive = in between
Casp3 counter – inhibits human caspase-3 in UBC13 counter-screen | AID 488856 | inhibition, % at 20 µM | hit rate 4% among 1,400 | shares compounds with UBC13 polyUb | Recombinant caspase-3, Caspase-Glo 3/7 luminescence, 60 min;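 active = mean inhibition across replicates above about 26%, limit read from the data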;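 also: plate controls were DMSO with caspase-3 for no effect and DMSO wells lacking enzyme for full effect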
UBC13 confirm – confirmation of human UBC13 polyubiquitin inhibitors. shares compounds with UBC13 polyUb. UBC13 polyubiquitination, TR-FRET, biochemical. inhibition, % at 10 µM. hit rate 68% among 1,400. AID 488859; in the data active = inhibition above about 45%; inconclusive = no clear call, values can overlap the other calls
The depositor's hits bear a star; i = inactive; ? = inconclusive; . = no result shown; ! = not confirmed by another sample.

SMILES	MEKK3 PB1 HTS	MEKK2mut PB1 HTS	UBC13 polyUb	Rce1 inhib	MEKK2wt PB1 HTS	Casp3 counter	UBC13 confirm
NC(=O)c1c(NC(=O)C(=O)NCCCN2CCOCC2)sc2c1CCCC2	101	3	52*	i	104	0	73*
COc1ccc(Nc2oc(-c3ccco3)nc2S(=O)(=O)c2ccc(F)cc2)cc1	123	-1	4	.	96	.	.
C#CCOCCOCCOCCNc1nc(N2CCN(C(=O)[C@H](CCCN=C(N)N)n3cc(C(N)[C@@H](C)CC)nn3)CC2)nc(N2CCN(C(=O)[C@H](CCCCN)n3cc([C@@H](N)CC(N)=O)nn3)CC2)n1 (stereo partly specified)	.	.	50*	.	.	-5	44
CCOc1ccccc1OC(=O)c1cc2ccccc2oc1=O	104	2	-6	i	107	.	.
CN(C)c1ccc(NC(=O)CN2CCC(NC(=O)C3CCCCC3)CC2)cc1	103	30*	64*	i	137*	-2	82*
CCN1CCc2c(sc(NC(=O)c3ccc(S(=O)(=O)N4CCCCCC4)cc3)c2C(=O)NC)C1	107	9	10	i	120	.	.
Cc1ccc(-c2cc(C(=O)NCc3cccs3)no2)cc1	104	5	-3	i	105	.	.
C=C1N(c2cccc(Cl)c2)C(=O)OC1(C)C	96	-8	2	i	88	.	.
CCOC(=O)CN1C(=O)C(O)(CC(=O)c2cccc(OC)c2)c2ccccc21 (stereo unspecified)	105	9	6	i	106	.	.
CC[C@@H](C)[C@@H]1CN([C@@H](CN2CCC[C@H]2CN2C(N)=NC[C@H]2CC(C)C)C(C)C)C(=N)N1CCCC1CCCC1	.	.	66*	.	.	3	58*
Cc1[nH]c(=S)c(C#N)c(-c2ccccc2)c1C(=O)Nc1ccccc1	99	1	51*	i	102	3	?
S=C(Nc1cccc(Cl)c1)NC1CC2CCCC(C1)N2C1CCCC1 (stereo unspecified)	105	1	1	i	125	.	.
C/C(Cl)=C\Cn1c(O)c(N=NC(N)=S)c2ccccc21	98	-6	84*	i	91	-4	102*
COc1ccc(OCC(=O)NNC(=S)NC(=O)C2CC2)cc1	100	0	79*	i	98	-2	101*
CC1CCC(C(C)C)C(OCC(O)C[N+]2(C)CCCCC2)C1 (stereo unspecified)	94	-12	0	i	85	.	.
CC(=O)NC(C)CCc1ccccc1 (stereo unspecified)	99	1	1	i	99	.	.
CCOC(=O)N1CCC(NC(=O)c2cc(C)c3c(C)nn(-c4ccccc4)c3n2)CC1	111	10	45*	i	113	-3	23
CCn1c(SCC(=O)N2CCCC2)nnc1-c1ccco1	106	9	2	i	108	.	.
CCOc1cccc2cc(C(=O)NCc3ccc(Cl)cc3)c(=N)oc12	107	9	-7	i	112	.	.
Cc1ccc(NC(=O)CSc2ncnc3ccccc23)cc1S(=O)(=O)N1CCOCC1	84	-16	51*	i	87	0	34
CCOC(=O)C1=C(COC(=O)c2cc(OC)c(OC)c(OC)c2)NC(=O)NC1C (stereo unspecified)	.	.	62*	i	.	1	84*
CCC(=O)NC(=S)NNC(=O)c1ccc(OC)cc1	103	4	81*	.	102	-2	86*
COc1ccc(C(=O)Nn2c(SCC(=O)NCc3ccccc3)nc3ccccc3c2=O)cc1	98	-5	52*	i	95	3	58*
CCOC(=O)C1=C(COCCN)NC(C)=C(C(=O)OC)C1c1ccccc1Cl (stereo unspecified)	107	6	61*!	i	140	3	37
COc1cc2sc(-c3ccc(S(C)(=O)=O)cc3)c(C(=O)NCCCCO)c2cc1OC	.	.	46*	.	.	3	43
COC(=O)c1ccc(N(CC(=O)NC2CCCCC2)C(=O)CNC(=O)c2ccco2)cc1	103	5	7	i	106	.	.
COc1ccc([N+](=O)[O-])cc1/C=N/NC(=O)CNC(=O)c1cccc(F)c1	100	3	-25	i	104	.	.
Cc1nc2ccccc2n1C1CCN(CC(=O)Nc2ccccc2Br)CC1	88	-8	58*	i	85	-4	74*

Screening data: PubChem, several laboratories
